The record followed here is PubChem BioAssay (NCI).

Values joined by “and” are separate entries in the source; they are usually repeats but may differ in a detail not shown here. Identical values can stand only once. The panel holds about 83,000 compounds, 20% with a hit somewhere; the sample as a whole holds those more often.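 Step 1: grow cells in 96-well plates. Step 2: add test compound at a single concentration. Step 3: incubate 48 h. Step 4: record percent growth.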 Active and inactive are the calls of the source. The calls were made as follows: active = growth percent below 10; inactive = the rest.

Experiment in all cases: NCI-60 one-dose screen, 48 h (100 = growth as untreated, 0 = no growth, -100 = all killed)
Assay [1] relates to HCT-15 colon. To be noted: 10 µM.
Assay [2] concerns HT29 colon. To be noted: 10 µM.
Assay [3] has as its system SNB-75 CNS. To be noted: 10 µM.
The test system of assay [4] is SNB-19 CNS. To be noted: 10 µM.
The test system of assay [5] is U251 CNS. To be noted: 10 µM unless noted.
The subject of assay [6] is PC-3 prostate. To be noted: 10 µM.
Assay [7] has as its system UACC-62 melanoma. To be noted: 10 µM.
Assay [8] concerns LOX IMVI melanoma. To be noted: 10 µM unless noted.
Assay [9] deals with SK-MEL-28 melanoma. To be noted: 10 µM.
For assay [10], the system named is SK-MEL-2 melanoma. To be noted: 10 µM.
Assay [11] has as its system EKVX NSCLC. To be noted: 10 µM.
The subject of assay [12] is SN12C renal. To be noted: 10 µM.
In assay [13] the test system is UO-31 renal. To be noted: 10 µM.
The subject of assay [14] is TK-10 renal. To be noted: 10 µM.
Assay [15] deals with ACHN renal. To be noted: 10 µM.
Assay [16] relates to CAKI-1 renal. To be noted: 10 µM.
Assay [17] deals with A498 renal. To be noted: 10 µM.
In assay [18] the test system is CCRF-CEM leukemia. To be noted: 10 µM.
The test system of assay [19] is MOLT-4 leukemia. To be noted: 10 µM.
Assay [20] deals with SK-MEL-5 melanoma. To be noted: 10 µM unless noted.

For the molecule `CC[N+](CC)=c1ccc2nc3c(cc(N)c4ccccc43)oc-2c1`, the growth in assay [1] was -54.6% (active); in assay [2] it was 5.58% (active); in assay [3] it was -73.4% (active); in [4] it was -64.3% (active); in assay [5], -76.1% (active); in assay [6], -48.8% (active). Besides, the growth was -79.9% (active) in assay [7]; -58.7% (active) in assay [8]; -61.8% (active) in assay [9]; -75.1% (active) in assay [10]; -66.6% (active) in assay [11]; -40.8% (active) in [12]. The growth was -56.7% (active) in [13]; -74.2% (active) in [14]; -77.6% (active) in [15]; -79% (active) in [16]; -76.4% (active) in assay [17]; 19.8% (inactive) in assay [18]. Besides, the growth in [19] was -44.4% (active).
For the molecule `CN(C)C(=S)SC(=S)N(C)C`, the growth was 87.5% (inactive) and 95.5% (inactive) in assay [1]; 82.2% (inactive) and 59.8% (inactive) in assay [2]; 97.2% (inactive) and 89.7% (inactive) in assay [3]; 98.7% (inactive) and 109% (inactive) in [4]; 96.1% (inactive) and 97.1% (inactive) in assay [5]; 93.1% (inactive) and 89.6% (inactive) in assay [6]. Besides, the growth is 92.9% (inactive) and 99% (inactive) in assay [20]; 92.1% (inactive) and 103% (inactive) in assay [7]; 99.8% (inactive) and 90.9% (inactive) in assay [8]; 105% (inactive) and 104% (inactive) in assay [9]; 107% (inactive) and 93.2% (inactive) in assay [10]; 91.2% (inactive) and 79.1% (inactive) in assay [13]. Also, the growth in assay [14] was 113% (inactive) and 112% (inactive); in [15], 101% (inactive) and 107% (inactive); in [16], 104% (inactive) and 103% (inactive); in assay [17] it was 94.7% (inactive); in assay [18], 80.6% (inactive) and 71.3% (inactive); in assay [19] it was 92.4% (inactive) and 85% (inactive).
Regarding `O=C(C(=Cc1ccccc1)C(=O)c1ccccc1)c1ccccc1`, the growth is 28.1% (inactive) and 88.8% (inactive) in assay [1]; 47.1% (inactive) and 91.2% (inactive) in assay [2]; 69.7% (inactive) and 81.4% (inactive) in assay [3]; 46.9% (inactive) and 92.4% (inactive) in assay [4]; 86.2% (inactive) in assay [5]; 48.3% (inactive) and 77.7% (inactive) in assay [6]. Besides, the growth in assay [7] was 48.8% (inactive) and 66.7% (inactive); in assay [8] it was -56.4% (active) and 77.5% (inactive); in assay [9], 60.4% (inactive) and 105% (inactive); in [10], 90% (inactive) and 83.2% (inactive); in assay [11] it was 79.2% (inactive) and 103% (inactive); in assay [13] it was 60.9% (inactive) and 87.8% (inactive). The growth in assay [14] was 124% (inactive) and 87.7% (inactive); in [15] it was 62.3% (inactive) and 85.8% (inactive); in assay [16] it was 84.5% (inactive) and 86.8% (inactive); in [17] it was 72.2% (inactive) and 88.6% (inactive); in assay [18] it was 10.8% (inactive) and 81.8% (inactive); in assay [19] it was 10.6% (inactive) and 85.4% (inactive).
Consider `Nc1nc(=S)c2ncn(C3OC(CO)C(O)C3O)c2[nH]1` (stereo not drawn), for which the growth in assay [1] was 107% (inactive) and 9.43% (active); in assay [2], 100% (inactive) and 14.3% (inactive); in assay [3] it was 101% (inactive) and 27.5% (inactive); in [4] it was 107% (inactive) and 78.6% (inactive); in [5], 105% (inactive) and 54.1% (inactive); in [6], 33.4% (inactive). The growth in assay [7] was 102% (inactive) and 0.101% (active); in [8], 104% (inactive) and 7.31% (active); in assay [9], 115% (inactive) and 50.8% (inactive); in assay [10] it was 93% (inactive) and 15.6% (inactive); in [11], 110% (inactive) and 23.3% (inactive); in assay [13] it was 95.4% (inactive) and 19.8% (inactive). Moreover, the growth in [14] is 120% (inactive) and -8.09% (active); in assay [15], 112% (inactive) and 17.2% (inactive); in [16] it was 113% (inactive) and -8.94% (active); in [17], 125% (inactive) and 29.6% (inactive); in assay [18], 96.4% (inactive) and 24.2% (inactive); in [19], 100% (inactive) and 13.4% (inactive).
Consider `Oc1ccc(N=Nc2ccccn2)c(O)c1`, for which the growth was 30.5% (inactive) in [1]; 21.6% (inactive) in [2]; 54.6% (inactive) in assay [3]; 31.2% (inactive) in assay [4]; 24.2% (inactive) in assay [5]; 36.1% (inactive) in [6]. For the same molecule, the growth in assay [7] was -34.1% (active); in [8], 8.85% (active); in assay [9] it was 31.7% (inactive); in [10], 27.8% (inactive); in assay [11] it was 24.1% (inactive); in [12], 20.5% (inactive). The growth in assay [13] is 5.48% (active); in [14] it was 36.1% (inactive); in [15] it was 13.8% (inactive); in assay [17], 59.2% (inactive); in assay [18] it was 3.95% (active); in assay [19], 4.34% (active).
As to `O=C(Nc1ccc(C(=O)O)c(O)c1)c1ccccc1`, the growth in assay [1] is 104% (inactive) and 99% (inactive); in assay [2] it was 103% (inactive) and 105% (inactive); in assay [3], 96.4% (inactive) and 96.3% (inactive); in assay [4], 107% (inactive) and 102% (inactive); in assay [5] it was 96.6% (inactive) and 104% (inactive); in [6] it was 91% (inactive) and 97.5% (inactive). In addition, the growth was 107% (inactive) and 106% (inactive) in assay [20]; 96.7% (inactive) and 96.4% (inactive) in assay [7]; 97.4% (inactive) and 97% (inactive) in assay [8]; 110% (inactive) and 151% (inactive) in assay [9]; 113% (inactive) and 97.3% (inactive) in assay [10]; 98.9% (inactive) and 93.7% (inactive) in [11]. The growth was 81.3% (inactive) and 88.6% (inactive) in assay [13]; 106% (inactive) and 94.5% (inactive) in assay [14]; 96% (inactive) and 96.3% (inactive) in assay [15]; 102% (inactive) and 85.8% (inactive) in assay [16]; 121% (inactive) and 139% (inactive) in [17]; 130% (inactive) and 124% (inactive) in assay [18]. Further, in assay [19], the growth is 109% (inactive) and 119% (inactive).
Consider `CCN(CC)c1ccc(NC(C(=O)c2ccccc2)c2ccccc2)cc1` (stereo not drawn), for which the growth in [1] was -16.4% (active); in assay [2], 12.4% (inactive); in assay [3], 81.7% (inactive); in assay [4] it was 36.6% (inactive); in assay [5], -17.5% (active); in assay [6], 83.7% (inactive). The growth is 78.8% (inactive) in assay [20]; 28.3% (inactive) in assay [7]; -43.4% (active) in [8]; 16.9% (inactive) in assay [9]; 78.4% (inactive) in [10]; 1.65% (active) in assay [12]. In addition, the growth in assay [13] is -24.8% (active); in assay [14], 41% (inactive); in assay [15], -34.6% (active); in [16], 17.8% (inactive); in assay [18], 10.3% (inactive); in [19], 12.8% (inactive).
